What was measured:
[1] = molecular target: T1, Muscle, skeletal receptor tyrosine-protein kinase (Homo sapiens) (UniProt O15146); settings: at 1 µM;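 also: reported value is the mean percent inhibition of MuSK kinase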
T1 sequence (whole entry): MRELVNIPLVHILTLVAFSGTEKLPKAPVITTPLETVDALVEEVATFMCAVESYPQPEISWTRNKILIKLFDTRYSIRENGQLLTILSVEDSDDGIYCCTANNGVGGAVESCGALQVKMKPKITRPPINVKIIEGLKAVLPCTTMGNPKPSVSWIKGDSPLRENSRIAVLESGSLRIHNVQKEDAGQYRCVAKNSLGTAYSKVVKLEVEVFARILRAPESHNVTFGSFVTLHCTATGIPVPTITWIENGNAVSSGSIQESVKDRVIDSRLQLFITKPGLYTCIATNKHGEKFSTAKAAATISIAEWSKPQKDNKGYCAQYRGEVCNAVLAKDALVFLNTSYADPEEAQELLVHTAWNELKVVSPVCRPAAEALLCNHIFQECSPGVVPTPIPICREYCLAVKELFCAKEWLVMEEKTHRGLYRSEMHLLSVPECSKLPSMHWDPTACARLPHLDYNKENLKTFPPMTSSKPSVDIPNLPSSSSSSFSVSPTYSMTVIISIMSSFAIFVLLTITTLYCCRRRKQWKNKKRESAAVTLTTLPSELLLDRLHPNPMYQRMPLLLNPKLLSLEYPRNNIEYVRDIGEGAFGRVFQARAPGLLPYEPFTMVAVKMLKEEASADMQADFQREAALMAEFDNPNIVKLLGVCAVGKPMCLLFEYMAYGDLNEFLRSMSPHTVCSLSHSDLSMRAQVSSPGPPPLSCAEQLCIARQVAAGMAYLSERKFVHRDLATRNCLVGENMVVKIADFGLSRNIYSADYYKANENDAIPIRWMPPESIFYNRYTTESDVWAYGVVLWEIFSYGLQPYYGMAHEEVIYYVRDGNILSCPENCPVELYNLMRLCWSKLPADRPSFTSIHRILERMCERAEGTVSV

[2] = molecular target: Platelet-derived growth factor receptor alpha (Homo sapiens) (UniProt P16234); settings: at 0.1 µM
[3] = molecular target: Platelet-derived growth factor receptor alpha (Homo sapiens) (UniProt P16234); settings: at 1 µM
[4] = test system: Platelet-derived growth factor receptor alpha (Homo sapiens), P16234 [D842V]; settings: at 0.1 µM
Chain of Platelet-derived growth factor receptor alpha (Homo sapiens), P16234 [D842V] (P16234 whole entry D842V): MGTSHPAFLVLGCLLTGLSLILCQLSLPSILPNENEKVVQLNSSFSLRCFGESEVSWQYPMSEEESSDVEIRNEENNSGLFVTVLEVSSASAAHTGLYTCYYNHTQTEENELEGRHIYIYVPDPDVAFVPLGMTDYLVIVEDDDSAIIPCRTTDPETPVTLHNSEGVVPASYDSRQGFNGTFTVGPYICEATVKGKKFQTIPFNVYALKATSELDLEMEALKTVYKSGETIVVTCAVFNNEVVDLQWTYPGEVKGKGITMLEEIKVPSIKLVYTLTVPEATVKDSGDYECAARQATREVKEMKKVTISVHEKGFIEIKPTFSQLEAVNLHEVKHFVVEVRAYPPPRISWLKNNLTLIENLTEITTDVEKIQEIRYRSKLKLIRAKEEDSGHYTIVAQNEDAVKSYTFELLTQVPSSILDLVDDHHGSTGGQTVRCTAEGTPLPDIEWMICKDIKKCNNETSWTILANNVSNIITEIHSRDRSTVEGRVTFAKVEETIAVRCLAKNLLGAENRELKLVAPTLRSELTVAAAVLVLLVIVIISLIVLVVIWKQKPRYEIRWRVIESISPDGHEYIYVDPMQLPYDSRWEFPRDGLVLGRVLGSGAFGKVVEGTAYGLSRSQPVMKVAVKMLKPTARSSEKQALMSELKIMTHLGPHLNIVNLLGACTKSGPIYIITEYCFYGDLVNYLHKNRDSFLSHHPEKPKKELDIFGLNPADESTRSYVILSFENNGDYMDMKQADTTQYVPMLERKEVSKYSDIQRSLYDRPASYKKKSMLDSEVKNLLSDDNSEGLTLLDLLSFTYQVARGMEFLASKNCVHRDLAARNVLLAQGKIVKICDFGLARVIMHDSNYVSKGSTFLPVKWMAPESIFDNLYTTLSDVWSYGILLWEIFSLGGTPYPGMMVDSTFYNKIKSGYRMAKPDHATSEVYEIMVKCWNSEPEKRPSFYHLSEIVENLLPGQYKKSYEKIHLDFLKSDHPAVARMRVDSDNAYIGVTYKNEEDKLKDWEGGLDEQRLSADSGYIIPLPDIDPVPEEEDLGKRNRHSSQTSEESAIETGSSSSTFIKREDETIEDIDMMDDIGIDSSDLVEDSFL

[5] = test system: Platelet-derived growth factor receptor alpha (Homo sapiens), P16234 [D842V]; settings: at 1 µM
[6] = test system: Platelet-derived growth factor receptor alpha (Homo sapiens), P16234 [T674I]; settings: at 0.1 µM
[7] = test system: Platelet-derived growth factor receptor alpha (Homo sapiens), P16234 [T674I]; settings: at 1 µM
[8] = test system: Platelet-derived growth factor receptor alpha (Homo sapiens), P16234 [V561D]; settings: at 0.1 µM
[9] = test system: Platelet-derived growth factor receptor alpha (Homo sapiens), P16234 [V561D]; settings: at 1 µM
[10] = molecular target: Platelet-derived growth factor receptor beta (Homo sapiens) (UniProt P09619); settings: at 0.1 µM
[11] = molecular target: Platelet-derived growth factor receptor beta (Homo sapiens) (UniProt P09619); settings: at 1 µM
[12] = molecular target: Tyrosine-protein kinase FRK (Homo sapiens) (UniProt P42685); settings: at 0.1 µM
Chain of Tyrosine-protein kinase FRK (Homo sapiens) (P42685 whole entry): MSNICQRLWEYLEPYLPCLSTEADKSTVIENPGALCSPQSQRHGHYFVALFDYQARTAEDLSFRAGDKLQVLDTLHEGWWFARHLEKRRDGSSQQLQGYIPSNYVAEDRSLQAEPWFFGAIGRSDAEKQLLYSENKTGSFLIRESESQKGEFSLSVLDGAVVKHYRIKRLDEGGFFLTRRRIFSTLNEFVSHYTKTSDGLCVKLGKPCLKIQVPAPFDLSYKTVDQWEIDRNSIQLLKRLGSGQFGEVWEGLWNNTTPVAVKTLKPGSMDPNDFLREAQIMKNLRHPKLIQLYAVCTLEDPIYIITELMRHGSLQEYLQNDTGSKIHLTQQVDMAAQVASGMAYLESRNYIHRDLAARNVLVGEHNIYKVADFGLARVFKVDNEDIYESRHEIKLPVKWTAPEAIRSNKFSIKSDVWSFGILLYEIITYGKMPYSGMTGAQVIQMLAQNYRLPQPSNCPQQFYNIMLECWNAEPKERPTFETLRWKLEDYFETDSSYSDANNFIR

[13] = molecular target: Tyrosine-protein kinase FRK (Homo sapiens) (UniProt P42685); settings: at 1 µM
[14] = molecular target: Protein-tyrosine kinase 2-beta (Homo sapiens) (UniProt Q14289); settings: at 0.1 µM
Chain of Protein-tyrosine kinase 2-beta (Homo sapiens) (Q14289 whole entry, looked up): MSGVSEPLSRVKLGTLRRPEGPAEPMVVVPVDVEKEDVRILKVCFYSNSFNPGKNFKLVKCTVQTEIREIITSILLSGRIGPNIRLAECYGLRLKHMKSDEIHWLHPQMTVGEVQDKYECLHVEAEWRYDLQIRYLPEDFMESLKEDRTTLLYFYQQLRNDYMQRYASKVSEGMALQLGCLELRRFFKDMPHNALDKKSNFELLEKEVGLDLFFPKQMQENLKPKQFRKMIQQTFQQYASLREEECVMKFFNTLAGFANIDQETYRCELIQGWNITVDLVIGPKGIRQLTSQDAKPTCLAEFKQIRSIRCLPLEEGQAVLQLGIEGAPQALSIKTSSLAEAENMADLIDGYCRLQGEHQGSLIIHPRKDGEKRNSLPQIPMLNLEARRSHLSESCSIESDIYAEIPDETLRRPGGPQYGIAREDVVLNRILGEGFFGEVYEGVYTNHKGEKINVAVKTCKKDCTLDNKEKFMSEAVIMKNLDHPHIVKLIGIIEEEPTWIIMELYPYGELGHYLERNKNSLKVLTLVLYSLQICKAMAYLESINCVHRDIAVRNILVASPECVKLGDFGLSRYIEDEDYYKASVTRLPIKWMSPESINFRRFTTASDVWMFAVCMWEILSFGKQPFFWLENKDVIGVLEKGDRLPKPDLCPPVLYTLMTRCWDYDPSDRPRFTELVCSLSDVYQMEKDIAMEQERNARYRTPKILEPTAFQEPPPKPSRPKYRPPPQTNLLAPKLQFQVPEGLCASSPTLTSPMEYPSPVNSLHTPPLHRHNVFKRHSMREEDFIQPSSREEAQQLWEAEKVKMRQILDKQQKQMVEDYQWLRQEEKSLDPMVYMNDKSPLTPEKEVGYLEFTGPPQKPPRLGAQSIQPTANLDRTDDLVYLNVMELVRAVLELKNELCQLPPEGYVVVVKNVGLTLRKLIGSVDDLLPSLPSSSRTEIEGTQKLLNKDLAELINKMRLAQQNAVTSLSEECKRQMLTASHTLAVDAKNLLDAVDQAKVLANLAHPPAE

[15] = molecular target: Protein-tyrosine kinase 2-beta (Homo sapiens) (UniProt Q14289); settings: at 1 µM
[16] = molecular target: Proto-oncogene tyrosine-protein kinase receptor Ret (Homo sapiens) (UniProt P07949); settings: at 0.1 µM
[17] = molecular target: Proto-oncogene tyrosine-protein kinase receptor Ret (Homo sapiens) (UniProt P07949); settings: at 1 µM
[18] = test system: Proto-oncogene tyrosine-protein kinase receptor Ret (Homo sapiens), P07949 [V804L]; settings: at 0.1 µM
Chain of Proto-oncogene tyrosine-protein kinase receptor Ret (Homo sapiens), P07949 [V804L] (P07949 whole entry V804L): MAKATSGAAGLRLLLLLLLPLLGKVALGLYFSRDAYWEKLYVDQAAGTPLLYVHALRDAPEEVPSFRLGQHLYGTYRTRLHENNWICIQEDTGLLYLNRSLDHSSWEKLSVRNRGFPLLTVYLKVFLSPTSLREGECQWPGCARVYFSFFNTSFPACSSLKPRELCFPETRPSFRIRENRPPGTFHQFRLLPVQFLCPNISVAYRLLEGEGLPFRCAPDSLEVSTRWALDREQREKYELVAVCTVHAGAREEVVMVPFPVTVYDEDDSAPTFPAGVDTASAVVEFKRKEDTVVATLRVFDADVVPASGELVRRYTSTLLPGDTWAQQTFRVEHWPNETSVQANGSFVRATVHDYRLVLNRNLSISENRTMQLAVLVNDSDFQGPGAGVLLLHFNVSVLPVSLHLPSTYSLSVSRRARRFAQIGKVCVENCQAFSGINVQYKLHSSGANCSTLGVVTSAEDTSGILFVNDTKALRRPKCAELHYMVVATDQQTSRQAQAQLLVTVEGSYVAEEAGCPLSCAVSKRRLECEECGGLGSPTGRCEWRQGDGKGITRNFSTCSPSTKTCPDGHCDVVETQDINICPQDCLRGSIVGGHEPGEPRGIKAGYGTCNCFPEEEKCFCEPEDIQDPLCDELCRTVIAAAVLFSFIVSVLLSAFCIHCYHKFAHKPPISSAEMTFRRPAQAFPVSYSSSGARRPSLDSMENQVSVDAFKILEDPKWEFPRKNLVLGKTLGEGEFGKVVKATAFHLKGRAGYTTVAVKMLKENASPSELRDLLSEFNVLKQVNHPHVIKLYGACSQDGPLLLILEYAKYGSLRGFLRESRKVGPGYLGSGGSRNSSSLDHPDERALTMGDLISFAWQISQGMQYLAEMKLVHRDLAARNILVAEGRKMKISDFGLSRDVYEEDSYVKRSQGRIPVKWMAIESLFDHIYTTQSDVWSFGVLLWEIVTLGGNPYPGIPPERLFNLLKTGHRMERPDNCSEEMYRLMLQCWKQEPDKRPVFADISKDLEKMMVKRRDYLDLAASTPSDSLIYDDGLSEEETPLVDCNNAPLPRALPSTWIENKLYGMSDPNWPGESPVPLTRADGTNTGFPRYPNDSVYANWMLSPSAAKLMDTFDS

[19] = test system: Proto-oncogene tyrosine-protein kinase receptor Ret (Homo sapiens), P07949 [V804L]; settings: at 1 µM
[20] = test system: Proto-oncogene tyrosine-protein kinase receptor Ret (Homo sapiens), P07949 [Y791F]; settings: at 0.1 µM
Chain of Proto-oncogene tyrosine-protein kinase receptor Ret (Homo sapiens), P07949 [Y791F] (P07949 whole entry Y791F): as the sequence (P07949 whole entry V804L) above, with Y791F, L804V counted along it

SMILES | inhibition [1] [%] | inhibition [2] [%] | inhibition [3] [%] | inhibition [4] [%] | inhibition [5] [%] | inhibition [6] [%] | inhibition [7] [%] | inhibition [8] [%] | inhibition [9] [%] | inhibition [10] [%] | inhibition [11] [%] | inhibition [12] [%] | inhibition [13] [%] | inhibition [14] [%] | inhibition [15] [%] | inhibition [16] [%] | inhibition [17] [%] | inhibition [18] [%] | inhibition [19] [%] | inhibition [20] [%]
COc1cccc(-n2ncc3c(N/N=C/c4ccc(C(=O)NCCN(C)C)cc4)ncnc32)c1 | 80.3 | 42.3 | 74.1 | 55.7 | 88.8 | 20.5 | 78.5 | 44 | 85.5 | 62.4 | 77.6 | 3.91 | 12.2 | 5.72 | 12.1 | 22.4 | 66.9 | 12.7 | 50.4 | 37.3
Cc1nnc(-c2cccc(-c3ccc(C(=O)NCC4CC4)cc3)c2)o1 | 6.37 | 13.9 | 15.2 | 2.78 | 5.47 | 6.98 | 11.6 | 4.66 | 3.3 | 5.4 | 8.15 | 1.96 | 3.45 | 12.3 | 9.85 | 4.13 | 7.32 | 4.63 | 16.7 | 5
CS(=O)(=O)Nc1ccc(-c2cc(-c3ccccc3)cc(C(N)=O)c2N)cc1 | 5.45 | 5.04 | 12.1 | -0.88 | 1.32 | 3.63 | 9.21 | 3.05 | 5.7 | 4 | 9.4 | -0.3 | 1.63 | 3.11 | 8.02 | -0.09 | 2.84 | 2.01 | 2.99 | 4
O=C(O[C@H]1CN[C@H](C#Cc2cc3ncnc(Nc4ccc5c(cnn5Cc5ccccc5)c4)c3s2)C1)N1CCOCC1 | -0.19 | 2.17 | 8.81 | 2.71 | 3.09 | -0.12 | 2.78 | 2.22 | 2.22 | 2.18 | 6.66 | 0.07 | -1.26 | 1.18 | -1.26 | 2.44 | 4.66 | 2.83 | 4.7 | 2.45
